# Source: article PMC7862700, “An all-to-all approach to the identification of sequence-specific readers for epigenetic DNA modifications on cytosine”
# How the values were obtained:
# Assay in all cases: DAPPL (digital affinity profiling via proximity ligation, sequencing); 10 mM Tris-HCl pH 7.5, 50 mM NaCl, 1 mM DTT, 4% glycerol, room temperature, 30 min; GST-TFs on glutathione beads, 16-mer random dsDNA library, 0.1% formaldehyde crosslink after washing; high values mean tight binding
# Conditions in all cases: protein: recombinant; tags: N-terminal GST; dsDNA, one strand shown
# ELK1 = target: T1, ELK1 (Homo sapiens, UniProt P19419 1-428)
# T1 sequence: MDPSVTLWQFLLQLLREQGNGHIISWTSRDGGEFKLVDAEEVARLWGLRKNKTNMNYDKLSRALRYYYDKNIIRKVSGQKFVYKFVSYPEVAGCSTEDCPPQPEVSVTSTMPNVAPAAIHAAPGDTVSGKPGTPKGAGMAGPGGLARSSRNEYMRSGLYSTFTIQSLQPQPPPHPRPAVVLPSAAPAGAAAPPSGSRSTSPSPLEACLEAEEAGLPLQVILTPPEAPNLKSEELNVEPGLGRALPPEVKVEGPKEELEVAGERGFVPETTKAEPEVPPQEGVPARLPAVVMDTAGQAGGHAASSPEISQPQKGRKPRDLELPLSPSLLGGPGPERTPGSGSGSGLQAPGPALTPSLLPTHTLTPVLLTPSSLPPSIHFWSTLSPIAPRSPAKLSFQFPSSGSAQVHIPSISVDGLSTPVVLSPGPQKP
# Summary of the method: (§1)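 GST fusions of human transcription factors were expressed in yeast and captured with glutathione beads. Once given DNA barcodes and pooled alongside a tag-only sample, they were incubated for 30 min at room temperature with 200 nmole of a random double-stranded 16-mer DNA library in Tris/NaCl/DTT/glycerol buffer, then washed, crosslinked (0.1% formaldehyde), proximity-ligated, PCR-amplified and sequenced on an Illumina NextSeq500. The binding signal of each hexamer is its read frequency for a factor divided by its frequency for the tag-only sample.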
# ERG = target: T2, ERG (Homo sapiens, UniProt P11308 1-479)
# T2 sequence: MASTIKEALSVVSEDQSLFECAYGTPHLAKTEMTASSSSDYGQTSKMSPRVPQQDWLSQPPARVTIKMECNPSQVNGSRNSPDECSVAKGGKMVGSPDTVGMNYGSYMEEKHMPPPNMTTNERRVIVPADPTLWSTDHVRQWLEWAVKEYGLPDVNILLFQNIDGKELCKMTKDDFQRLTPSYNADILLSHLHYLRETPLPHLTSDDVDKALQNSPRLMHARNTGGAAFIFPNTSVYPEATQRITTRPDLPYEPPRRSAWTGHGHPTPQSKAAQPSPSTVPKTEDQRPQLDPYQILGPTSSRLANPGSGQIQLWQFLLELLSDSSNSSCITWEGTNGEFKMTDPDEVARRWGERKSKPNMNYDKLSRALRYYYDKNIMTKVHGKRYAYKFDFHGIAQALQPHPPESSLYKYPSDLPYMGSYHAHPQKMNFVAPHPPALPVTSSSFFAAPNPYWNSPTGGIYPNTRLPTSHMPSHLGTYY
# Summary of the method: as §1
# EHF = target: T3, EHF (Homo sapiens, UniProt Q9NZC4 1-300)
# T3 sequence: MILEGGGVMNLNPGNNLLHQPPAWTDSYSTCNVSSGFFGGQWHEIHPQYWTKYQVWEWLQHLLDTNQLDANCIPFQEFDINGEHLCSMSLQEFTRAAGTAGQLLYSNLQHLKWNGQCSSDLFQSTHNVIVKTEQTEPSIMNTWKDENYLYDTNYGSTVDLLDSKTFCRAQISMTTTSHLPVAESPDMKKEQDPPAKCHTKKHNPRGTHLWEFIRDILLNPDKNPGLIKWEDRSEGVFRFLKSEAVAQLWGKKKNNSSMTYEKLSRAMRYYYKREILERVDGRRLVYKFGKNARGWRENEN
# Summary of the method: as §1
# SPIB = SPIB (Homo sapiens, UniProt Q01892 1-262)
# Summary of the method: as §1
# ETV5 = ETV5 (Homo sapiens, UniProt P41161 1-510)
# Summary of the method: as §1
# SPIC = target: T4, SPIC (Homo sapiens, UniProt Q8N5J4 1-248)
# T4 sequence: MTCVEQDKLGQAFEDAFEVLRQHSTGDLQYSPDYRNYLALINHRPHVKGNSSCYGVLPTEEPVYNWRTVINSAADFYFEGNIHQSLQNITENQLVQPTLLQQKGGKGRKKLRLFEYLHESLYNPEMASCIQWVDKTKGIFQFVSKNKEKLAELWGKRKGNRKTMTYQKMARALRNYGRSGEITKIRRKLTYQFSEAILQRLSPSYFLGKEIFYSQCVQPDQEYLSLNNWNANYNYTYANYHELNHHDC
# Summary of the method: as §1
# ELF4 = ELF4 (Homo sapiens, UniProt Q99607 1-663)
# Summary of the method: as §1
# ELK4 = target: T5, ELK4 (Homo sapiens, UniProt P28324-2 1-405)
# T5 sequence: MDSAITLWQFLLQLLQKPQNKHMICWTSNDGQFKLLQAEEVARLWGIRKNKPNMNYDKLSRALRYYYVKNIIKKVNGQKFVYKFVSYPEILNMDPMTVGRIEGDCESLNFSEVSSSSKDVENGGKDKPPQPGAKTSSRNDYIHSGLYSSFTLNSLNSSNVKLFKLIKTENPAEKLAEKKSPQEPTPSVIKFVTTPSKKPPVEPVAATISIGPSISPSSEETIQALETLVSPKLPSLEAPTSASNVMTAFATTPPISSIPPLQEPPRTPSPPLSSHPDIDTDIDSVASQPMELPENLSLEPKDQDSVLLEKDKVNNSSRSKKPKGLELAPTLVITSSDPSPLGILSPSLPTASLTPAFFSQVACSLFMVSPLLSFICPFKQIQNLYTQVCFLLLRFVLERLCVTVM
# Summary of the method: as §1
# ELF3 = target: T6, ELF3 (Homo sapiens, UniProt P78545 1-371)
# T6 sequence: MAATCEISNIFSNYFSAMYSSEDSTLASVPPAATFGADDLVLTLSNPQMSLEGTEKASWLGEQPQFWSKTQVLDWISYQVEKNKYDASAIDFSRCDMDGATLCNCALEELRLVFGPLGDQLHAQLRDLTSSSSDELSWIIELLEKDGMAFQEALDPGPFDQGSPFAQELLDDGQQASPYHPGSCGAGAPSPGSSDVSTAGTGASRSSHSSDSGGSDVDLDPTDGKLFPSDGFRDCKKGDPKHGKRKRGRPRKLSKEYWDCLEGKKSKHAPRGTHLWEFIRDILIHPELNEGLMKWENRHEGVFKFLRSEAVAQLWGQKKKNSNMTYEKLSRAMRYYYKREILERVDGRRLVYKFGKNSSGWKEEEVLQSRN
# Summary of the method: as §1
# ERF = target: T7, ERF (Homo sapiens, UniProt P50548 1-548)
# T7 sequence: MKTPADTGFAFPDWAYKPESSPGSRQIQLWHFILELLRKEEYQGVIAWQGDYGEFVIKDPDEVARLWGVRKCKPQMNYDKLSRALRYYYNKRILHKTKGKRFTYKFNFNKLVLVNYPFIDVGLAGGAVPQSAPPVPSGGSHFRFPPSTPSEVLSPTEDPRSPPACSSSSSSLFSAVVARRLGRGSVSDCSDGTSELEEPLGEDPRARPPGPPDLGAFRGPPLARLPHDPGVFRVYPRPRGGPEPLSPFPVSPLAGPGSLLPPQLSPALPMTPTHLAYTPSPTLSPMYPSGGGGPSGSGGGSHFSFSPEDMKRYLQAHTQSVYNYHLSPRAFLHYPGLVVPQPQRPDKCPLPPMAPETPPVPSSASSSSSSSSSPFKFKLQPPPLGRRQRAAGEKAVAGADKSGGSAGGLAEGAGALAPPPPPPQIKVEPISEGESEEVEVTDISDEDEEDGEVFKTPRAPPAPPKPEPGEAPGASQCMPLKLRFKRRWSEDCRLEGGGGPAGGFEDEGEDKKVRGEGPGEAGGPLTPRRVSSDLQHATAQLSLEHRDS
# Summary of the method: as §1
# ETV3L = target: T8, ETV3L (Homo sapiens, UniProt Q6ZN32 1-361)
# T8 sequence: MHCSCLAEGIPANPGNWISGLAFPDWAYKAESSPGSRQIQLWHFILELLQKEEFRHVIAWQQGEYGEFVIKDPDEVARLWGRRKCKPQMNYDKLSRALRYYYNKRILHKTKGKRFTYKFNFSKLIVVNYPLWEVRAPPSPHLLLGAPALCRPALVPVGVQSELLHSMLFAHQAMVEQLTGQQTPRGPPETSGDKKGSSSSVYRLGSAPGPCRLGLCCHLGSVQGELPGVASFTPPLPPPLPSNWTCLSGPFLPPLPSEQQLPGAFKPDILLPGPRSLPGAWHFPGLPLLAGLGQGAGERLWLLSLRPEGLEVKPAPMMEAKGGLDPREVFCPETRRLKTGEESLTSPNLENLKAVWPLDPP
# Summary of the method: as §1
# ETS2 = target: T9, ETS2 (Homo sapiens, UniProt P15036 1-469)
# T9 sequence: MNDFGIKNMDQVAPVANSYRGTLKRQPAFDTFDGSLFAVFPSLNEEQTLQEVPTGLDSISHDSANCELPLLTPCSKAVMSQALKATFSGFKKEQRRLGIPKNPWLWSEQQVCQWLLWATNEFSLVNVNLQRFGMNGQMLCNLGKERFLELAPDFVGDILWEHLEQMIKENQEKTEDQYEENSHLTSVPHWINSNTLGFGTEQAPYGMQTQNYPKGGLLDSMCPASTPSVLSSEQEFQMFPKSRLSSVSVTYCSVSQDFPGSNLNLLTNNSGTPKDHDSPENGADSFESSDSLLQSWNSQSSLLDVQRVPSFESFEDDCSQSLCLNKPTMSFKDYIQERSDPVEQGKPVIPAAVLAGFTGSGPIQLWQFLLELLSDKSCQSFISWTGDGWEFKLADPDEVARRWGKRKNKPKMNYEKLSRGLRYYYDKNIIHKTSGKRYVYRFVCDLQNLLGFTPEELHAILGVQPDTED
# Summary of the method: as §1
# SPDEF = target: T10, SPDEF (Homo sapiens, UniProt O95238 1-335)
# T10 sequence: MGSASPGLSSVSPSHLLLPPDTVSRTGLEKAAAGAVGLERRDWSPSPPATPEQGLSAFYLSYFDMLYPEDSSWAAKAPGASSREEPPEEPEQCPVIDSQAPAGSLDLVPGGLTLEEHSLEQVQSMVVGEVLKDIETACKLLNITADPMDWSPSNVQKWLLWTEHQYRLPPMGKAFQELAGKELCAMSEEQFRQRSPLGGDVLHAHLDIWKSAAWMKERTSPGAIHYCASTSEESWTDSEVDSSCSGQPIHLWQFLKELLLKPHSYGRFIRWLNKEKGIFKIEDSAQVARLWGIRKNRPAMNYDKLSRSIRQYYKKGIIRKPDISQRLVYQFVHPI
# Summary of the method: as §1
# ETV7 = target: T11, ETV7 (Homo sapiens, UniProt Q9Y603 1-341)
# T11 sequence: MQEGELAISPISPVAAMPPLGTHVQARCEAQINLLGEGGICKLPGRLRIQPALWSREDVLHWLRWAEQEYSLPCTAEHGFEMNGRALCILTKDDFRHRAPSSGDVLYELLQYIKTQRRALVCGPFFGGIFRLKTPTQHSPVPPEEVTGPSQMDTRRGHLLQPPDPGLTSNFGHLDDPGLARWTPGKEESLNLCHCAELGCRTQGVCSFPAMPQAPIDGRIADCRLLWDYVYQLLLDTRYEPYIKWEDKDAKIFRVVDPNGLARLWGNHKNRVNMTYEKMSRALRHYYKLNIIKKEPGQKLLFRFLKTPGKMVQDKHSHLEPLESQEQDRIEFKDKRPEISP
# Summary of the method: as §1
# ETV3 = target: T12, ETV3 (Homo sapiens, UniProt P41162-2 1-143)
# T12 sequence: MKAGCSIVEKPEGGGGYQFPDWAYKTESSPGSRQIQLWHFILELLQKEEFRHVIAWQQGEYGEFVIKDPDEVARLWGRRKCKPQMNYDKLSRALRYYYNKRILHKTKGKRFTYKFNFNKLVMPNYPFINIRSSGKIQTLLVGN
# Summary of the method: as §1
# ETV6 = ETV6 (Homo sapiens, UniProt P41212 1-452)
# Summary of the method: as §1
# Sequence of ETV6 (P41212 whole entry): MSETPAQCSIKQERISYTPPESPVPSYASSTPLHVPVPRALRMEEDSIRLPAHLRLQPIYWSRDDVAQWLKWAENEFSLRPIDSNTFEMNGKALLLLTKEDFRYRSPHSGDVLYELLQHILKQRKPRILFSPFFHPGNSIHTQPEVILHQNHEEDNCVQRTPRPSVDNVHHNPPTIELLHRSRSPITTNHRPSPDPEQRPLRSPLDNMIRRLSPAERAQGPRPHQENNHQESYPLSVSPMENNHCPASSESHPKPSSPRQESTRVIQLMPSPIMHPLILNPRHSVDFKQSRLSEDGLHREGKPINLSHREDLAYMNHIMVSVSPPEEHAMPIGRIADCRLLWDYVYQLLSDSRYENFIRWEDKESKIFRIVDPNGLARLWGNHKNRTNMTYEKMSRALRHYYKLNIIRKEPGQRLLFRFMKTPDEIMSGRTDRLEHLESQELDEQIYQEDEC
# Sequence of ELF4 (Q99607 whole entry): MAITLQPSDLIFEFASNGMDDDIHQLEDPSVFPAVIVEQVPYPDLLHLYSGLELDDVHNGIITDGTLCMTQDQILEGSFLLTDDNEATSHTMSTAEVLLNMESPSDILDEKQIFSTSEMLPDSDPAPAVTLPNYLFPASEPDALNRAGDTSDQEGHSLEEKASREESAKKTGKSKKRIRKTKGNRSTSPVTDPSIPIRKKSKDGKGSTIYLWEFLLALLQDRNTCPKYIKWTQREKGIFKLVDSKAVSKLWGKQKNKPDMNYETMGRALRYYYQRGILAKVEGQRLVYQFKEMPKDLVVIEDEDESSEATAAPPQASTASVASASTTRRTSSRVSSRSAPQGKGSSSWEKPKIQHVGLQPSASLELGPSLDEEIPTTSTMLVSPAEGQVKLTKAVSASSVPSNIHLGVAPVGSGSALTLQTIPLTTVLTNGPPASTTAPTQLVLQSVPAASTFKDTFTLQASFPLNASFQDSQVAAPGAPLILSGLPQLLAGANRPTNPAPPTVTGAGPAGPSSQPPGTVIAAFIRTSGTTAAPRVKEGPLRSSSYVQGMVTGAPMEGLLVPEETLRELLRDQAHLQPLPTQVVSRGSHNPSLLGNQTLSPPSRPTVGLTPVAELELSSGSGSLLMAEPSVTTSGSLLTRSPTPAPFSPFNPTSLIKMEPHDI
# Sequence of ETV5 (P41161 whole entry): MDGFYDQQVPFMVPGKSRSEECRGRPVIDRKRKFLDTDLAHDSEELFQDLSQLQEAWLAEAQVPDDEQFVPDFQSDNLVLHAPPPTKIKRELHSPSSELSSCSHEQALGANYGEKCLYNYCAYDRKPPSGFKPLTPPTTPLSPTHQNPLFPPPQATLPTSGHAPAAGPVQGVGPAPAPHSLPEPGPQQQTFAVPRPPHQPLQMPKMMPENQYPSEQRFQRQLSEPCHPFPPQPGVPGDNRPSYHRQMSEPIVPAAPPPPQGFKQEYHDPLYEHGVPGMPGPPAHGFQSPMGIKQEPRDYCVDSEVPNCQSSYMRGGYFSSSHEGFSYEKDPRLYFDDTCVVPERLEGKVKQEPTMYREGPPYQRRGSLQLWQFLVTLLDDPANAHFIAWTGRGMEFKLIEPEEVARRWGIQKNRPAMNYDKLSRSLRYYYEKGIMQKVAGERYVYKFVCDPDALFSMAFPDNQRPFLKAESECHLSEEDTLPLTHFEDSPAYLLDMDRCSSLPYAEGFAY
# Sequence of SPIB (Q01892 whole entry): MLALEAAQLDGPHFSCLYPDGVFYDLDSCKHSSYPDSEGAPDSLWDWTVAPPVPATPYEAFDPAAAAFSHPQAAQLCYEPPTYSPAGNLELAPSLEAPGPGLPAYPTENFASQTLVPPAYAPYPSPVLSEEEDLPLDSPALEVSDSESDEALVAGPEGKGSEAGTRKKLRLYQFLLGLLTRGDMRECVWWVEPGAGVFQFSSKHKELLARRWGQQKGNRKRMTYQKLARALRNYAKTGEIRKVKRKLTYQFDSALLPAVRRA
sequence,measurement,setting,value
GCCCCG,binding signal,ELK1,"1.07 fold enrichment (6-mer frequency, TF over GST control)"
same,binding signal,ERG,"1.06 fold enrichment (6-mer frequency, TF over GST control)"
same,binding signal,EHF,"1.01 fold enrichment (6-mer frequency, TF over GST control)"
same,binding signal,SPIB,"1.16 fold enrichment (6-mer frequency, TF over GST control)"
same,binding signal,ETV5,"1.02 fold enrichment (6-mer frequency, TF over GST control)"
same,binding signal,SPIC,"1.13 fold enrichment (6-mer frequency, TF over GST control)"
same,binding signal,ELF4,"1.09 fold enrichment (6-mer frequency, TF over GST control)"
same,binding signal,ELK4,"1.13 fold enrichment (6-mer frequency, TF over GST control)"
same,binding signal,ELF3,"1.08 fold enrichment (6-mer frequency, TF over GST control)"
same,binding signal,ERF,"1 fold enrichment (6-mer frequency, TF over GST control)"
same,binding signal,ETV3L,"1.03 fold enrichment (6-mer frequency, TF over GST control)"
same,binding signal,ETS2,"1.02 fold enrichment (6-mer frequency, TF over GST control)"
same,binding signal,SPDEF,"1.01 fold enrichment (6-mer frequency, TF over GST control)"
same,binding signal,ETV7,"1.06 fold enrichment (6-mer frequency, TF over GST control)"
same,binding signal,ETV3,"1.15 fold enrichment (6-mer frequency, TF over GST control)"
same,binding signal,ETV6,"1.09 fold enrichment (6-mer frequency, TF over GST control)"
